The record followed here is PubChem BioAssay AID2315 (National Center for Advancing Translational Sciences (NCATS), 2010).

The campaign covered roughly 290,000 compounds. About 27,000 (9.3%) were called active. This is one part of a sample in which actives are shown more often than they occur. A number with no mark means an inactive call. Cut-off read from the data, not from the text of the source: active = inhibition mostly above about 28% (no sharp cut-off); inactive = mostly below about 43%.

A short description of this assay: A qHTS for Small Molecule Inhibitors of Shiga Toxin. Note: 0% is about no effect. Particulars: Vero cells, Shiga toxin protein synthesis inhibition reporter; at 38.7 µM, hits give high values.
In the case of `O=C(CCN1C(=O)[C@H]2CC=CC[C@H]2C1=O)NCc1nc(-c2ccccc2)no1`, the inhibition (in general, the relative decrease from the control value, in per cent) is 24.8%.

With `Cc1nnc(NC(=O)/C=C/c2ccco2)s1`, the inhibition is 45.9% (active).

With `COc1ccc(OCCC(=O)c2ccc(OC)cc2)cc1`, the inhibition was -6.88%.

Regarding `Cn1nnc2cc(C(=O)NCCC3=CCCCC3)ccc21`, the inhibition is 64.2% (active).

For `CC/C(=N\NC(=O)c1ccccc1O)c1c(O)n(Cc2ccccc2)c(=O)[nH]c1=O`, the inhibition was 58.6% (active).

Turning to `Cc1nc2nc[nH]n2c(=O)c1C/C=C/c1ccccc1`, the inhibition was -3.93%.

On to `CC(C)(C)OC(=O)N1CCC(C(=O)NNC(=O)c2ccc(Cl)cc2Cl)CC1`, for which the inhibition was 5.93%.

As to `COc1ccc(C(=O)NCc2nnc(SCC(=O)Nc3cccc(OC)c3)o2)cc1`, the inhibition is -4.36%.

On to `Cc1nn(-c2ccccc2)c(C)c1/C=C/C(=O)OC(C)C(N)=O` (centres undefined), for which the inhibition was -6.62%.

For the compound `O=C(OCC(=O)c1cccs1)C1=COCCO1`, the inhibition was 98.9% (active).

With `NC(=O)CC(NC(=O)Cc1ccc(Br)cc1)c1ccc(NC2CC3CCC2C3)c([N+](=O)[O-])c1` (centres undefined), the inhibition was 60%.

In the case of `O=C(NNc1ncnc2c1cnn2-c1ccccc1)c1ccco1`, the inhibition is 35.5%.

Turning to `CC1CN(CC(=O)NC(C)c2ccccc2)CC(C)O1` (centres undefined), the inhibition is -5.21%.

With `c1csc(-c2cn3c(n2)SCC3)c1`, the inhibition is 16.5%.

Consider `O=C(CCS(=O)(=O)c1ccccc1)NC1CCCC1`, for which the inhibition is 55.4% (active).

For `COc1ccc(OC)c(CNC(=O)c2cc(=O)[nH]c3ccc(S(=O)(=O)N4CCCC4)cc23)c1`, the inhibition was -3.87%.

Take `C[C@H](NC(=O)NCCc1ccccc1)C(=O)O`: the inhibition is 8.98%.

In the case of `CC(=O)Oc1cccc(C(=O)Nc2ccccc2NC(=O)c2cccc(OC(C)=O)c2)c1`, the inhibition was -7.51%.

Consider `O=C(OCCN1C(=O)c2ccccc2C1=O)Oc1ccccc1`, for which the inhibition is -2.38%.

For `CCCn1nnc(NC(=O)COc2ccc(CC)cc2)n1`, the inhibition was 3.59%.

As to `O=C1c2ccccc2C(=O)N1CCOc1ccc(F)cc1`, the inhibition is 90.8% (active).

`Cn1cc(S(=O)(=O)Nc2ccc(Cl)cc2Cl)c(=O)n(C)c1=O`: the inhibition was -4.85%.

With `Cc1ccc(C(=O)NCCNC(=O)c2ccccc2)cc1`, the inhibition is -8.28%.

In the case of `O=C(c1cnc(Cl)c(Cl)c1)N1CCN(S(=O)(=O)c2ccc(F)cc2)CC1`, the inhibition was 1.5%.

Turning to `CCC(=O)OCCNc1nc(-c2ccccc2)nc2ccccc12`, the inhibition was -14.7%.

For the compound `CCOc1ccccc1OCCCNCc1ccccc1`, the inhibition is 8.72%.

On to `Fc1ccc(CSc2nnc(-c3cc4c(s3)-c3ccccc3CC4)o2)cc1`, for which the inhibition is -15%.

In the case of `CCCn1nc(NC(=O)C(C)C)c2cc3cc(OC)ccc3nc21`, the inhibition was 40.5%.

For `O=C(Cc1ccc(Cl)c(Cl)c1)Nc1ccc(SC(F)F)cc1`, the inhibition was 43% (active).

Regarding `O=C(NC1CCCC1)C(c1c(F)cccc1Cl)N(C(=O)c1csnn1)C1CC1` (centres undefined), the inhibition is -2.62%.

For the compound `CCCCOc1ccc(-c2ncc(C(=O)OCC)c(N)n2)cc1`, the inhibition was 21.7%.

Consider `O=C(CN1C(=O)c2ccccc2S1(=O)=O)NC1CCCCC1`, for which the inhibition was -0.163%.

Consider `O=C(CC1NCCc2ccccc21)Nc1cccc(Cl)c1` (centres undefined), for which the inhibition was 51.4% (active).

As to `Cn1nccc1NS(=O)(=O)c1ccc(F)cc1`, the inhibition was 160% (active).

As for `O=C(NCCN1CCOCC1)/C(=C/c1ccc(F)cc1)NC(=O)c1ccccc1`, the inhibition was -6.87%.

Take `CCOC(=O)c1c(NC(=S)NC)sc2c1CCCC2`: the inhibition is -5.4%.

For `CCCc1cc(C(=O)Nc2ccc(Cl)cn2)cs1`, the inhibition was 57.6% (active).

Regarding `CSc1nc(O)c(Cc2ccccc2)c(=O)[nH]1`, the inhibition was 13.7%.

In the case of `O=C(Nc1ccc(-n2cccn2)cc1)C1CCN(Cc2ccsc2)CC1`, the inhibition is -3%.

Regarding `COc1cc(CCC(=O)N2CCN(c3ccccc3Cl)CC2)cc(OC)c1OC`, the inhibition was -6.24%.

In the case of `O=C(NCCc1c[nH]c2ccccc12)C1CCN(Cc2ccc(Br)cc2)CC1`, the inhibition was -4.77%.

In the case of `c1c2c(cc3sc(N4CCCCC4)nc13)OCCO2`, the inhibition is 14.5%.

For the compound `CC(=O)Nc1ccccc1C(=O)OCC(=O)c1cccc2ccccc12`, the inhibition was -4.88%.

With `C(=N\Nc1ccc2ccccc2n1)/c1ccc2c(c1)OCO2`, the inhibition was 4.21%.

Regarding `Cc1cc(NS(=O)(=O)c2ccc(NC(=S)NC(=O)c3ccc(F)cc3Cl)cc2)no1`, the inhibition was 16.8%.

With `COc1ccc(OCC(=O)Nc2ccc(NC(=O)c3ccco3)c(C)c2)cc1`, the inhibition is 19.3%.

Regarding `N/C(=N\OC(=O)CCc1ccccc1)c1cccnc1`, the inhibition was 55.1% (active).

Regarding `CCSc1ncc(Cl)c(C(=O)Nc2cc(C)ccc2C)n1`, the inhibition was -1.29%.

As for `CCN(CC)S(=O)(=O)c1cc(C(=O)Nc2ccccn2)ccc1C`, the inhibition is 119% (active).

Take `O=C(NCc1cccc(Cl)c1)C1CCN(c2nnc(N3CCCC3=O)s2)CC1`: the inhibition is -4.8%.

Consider `c1ccc(CSc2nnc(-c3ccco3)c(-c3ccco3)n2)cc1`, for which the inhibition is -7.92%.

On to `CCOc1cccc(NC(=O)C2CCCN(S(=O)(=O)c3ccc(OC)cc3)C2)c1` (centres undefined), for which the inhibition is -14.4%.

Regarding `Cc1cc(C)cc(NC(=O)CSc2ccccc2)c1`, the inhibition was 29.4%.

With `CCNC(=O)CC1C(=O)N(c2ccc(OC)cc2)C(=O)N1CCOC` (centres undefined), the inhibition is -7.39%.

With `CNC(=O)C(=O)N/N=C/c1ccccn1`, the inhibition is 35.4%.

On to `CCn1cc(CN2CCN(CC(C)(C)C)C(CCO)C2)c2ccccc21` (centres undefined), for which the inhibition is 8.71%.

Turning to `O=C(CCCOc1ccc(Cl)cc1Cl)NNC(=O)C1CCC1`, the inhibition was 27.9%.

For `CCOC(=O)Cn1c(O)c(N=NC(=O)CNC(=O)Cc2ccccc2)c2ccccc21`, the inhibition was 13.1%.

For `Cc1ccc2c(C)c(C(=O)N(C)Cc3ccncn3)oc2c1C`, the inhibition was 4.22%.

As to `O=C(CN(C(=O)CCC(=O)Nc1nccs1)c1ccc(F)cc1)NCc1ccc2c(c1)OCO2`, the inhibition is -6.5%.

With `CN1CCN(C(=O)C(=O)c2cn(CC(=O)N3CCCC3)c3ccccc23)CC1`, the inhibition is -13%.

`CCOC(=O)C1CCCN(C(=O)c2cncc(Br)c2)C1` (centres undefined): the inhibition is -10.3%.

For `CSc1ccc(/C=N\NC(=O)CC(=O)NC(C)C)cc1`, the inhibition was 14.5%.

For the compound `Cc1nc2ccccc2nc(C)c1=NOCc1ccc(Cl)cc1Cl`, the inhibition is 112% (active).
